Values joined by “and” are separate entries in the source; they are usually repeats but may differ in a detail not shown here. Identical values can stand only once. Active and inactive are the calls of the source.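 How the source made its calls, unless noted: active means inhibition at or above 50% relative to wild type and mutant plate controls; inactive means inhibition below 50%.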
Legend:
[1] = inhibitors of TNFa-induced NFkB p65 translocation, primary screen, imaging, HUVEC, MLSMR starter and 10KST1 sets (AID 438;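 active means inhibition above 20% together with a positive visual image hit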;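 further: compound added about 3h40 before a 20 min TNFalpha stimulation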;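 on inhibition: signal is the nuclear over cytoplasmic p65 intensity ratio per well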); settings: HUVEC TNFa-induced p65 nuclear translocation; cell count: measured here: nuclei count (cytotoxicity indicator), at 2.08 µM; inhibition: at 2 µM, stronger effect = higher value, 0% TNFa-plus-vehicle, 100% no-TNFa wells
[2] = reduction of polyQ htt aggregates in cells – imaging, exon1htt(103Q)mCFP cells, high-content imaging, primary screen (AID 483;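 active means visual image review flags a hit and inhibition of aggregation exceeds 20%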;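 further: compound exposure lasted 3 days before fixation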;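 on nuclei count: percent of the per-plate median nuclei count of sample wells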); settings: exon1htt(103Q)mCFP cell line, aggregate imaging, at 2 µM; inhibition of aggregation: stronger effect = higher value; nuclei count: measured here: cell count, toxicity
[3] = endothelial E-selectin expression blockers – imaging, HUVEC, immunofluorescence, MLSMR starter and 10KST1 sets, primary screen (AID 487;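 active means visually confirmed hit in the image check and inhibition above 20%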;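 on inhibition: signal is fraction of cell area covered by stained E-selectin grains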;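 on nuclei count: 100% = median nuclei count of all wells on the same plate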); settings: HUVEC TNFalpha-induced E-selectin immunofluorescence imaging, at 2 µM; inhibition: stronger effect = higher value; nuclei count: measured here: cell number, toxicity
[4] = Primary imaging screen for DUSP6 inhibitors that restore phospho-Erk in transfected HeLa cells, chemical complementation (AID 609;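 active means compounds giving at least 50% inhibition in the cell-based MKP-3 phosphatase rescue imaging test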;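 on inhibition: phospho-Erk level distribution per well compared with pooled transfected vehicle control wells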); settings: HeLa MKP-3 transfected, phospho-Erk imaging KS statistic, at 10 µM, cells stimulated with TPA for 15 min
[5] = biological target: Dual specificity protein phosphatase 6 (Homo sapiens) (UniProt Q16828); test: as above; settings: HeLa MKP-3 transfected, phospho-Erk imaging KS statistic; at 10 µM; stronger effect = higher value; cells stimulated with TPA for 15 min
[6] = biological target: Voltage-gated potassium channel subunit beta-2 (Rattus norvegicus) (UniProt P62483); test: inhibitors of rat Kvbeta2 reductase activity – biochemical, NADPH fluorescence, primary screen (AID 622;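 active means fluorescence slope higher than the sample average by over 3 SD, cut at about -0.22 in these data, passing the limit was not always enough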;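 further: slope of raw intensity against log time taken from 70 to 1610 s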); settings: recombinant KvBeta, 4-cyanobenzaldehyde reduction, at 10 µM, stronger effect = higher value
[7] = biological target: Voltage-gated potassium channel subunit beta-2 (Rattus norvegicus) (UniProt P62483); test: enhancers of rat Kvbeta2 NADPH turnover – biochemical, NADPH fluorescence, primary screen (AID 623;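 active means NADPH fluorescence slope more negative than the mean of all samples by about 3 SD, 99.7% confidence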;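 further: fluorescence intensity change per second fitted from 20 to 320 s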); settings: Recombinant KvBeta, NADPH fluorescence decrease slope, 10 min; at 10 µM; stronger effect = lower value
[8] = biological target: Alpha-2C adrenergic receptor (Homo sapiens) (UniProt P18825); test: compounds altering alpha2C-coupled GIRK flux – cell-based, HEK293 alpha2C/GIRK1/2, thallium flux, primary screen (AID 624;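 active means fluorescence slope after compound addition differing from the mean of all screened samples at 99.7% confidence, in either direction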;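 further: slope of fluorescence ratio to pre-addition baseline per second over 15 to 24 s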); settings: thallium flux BTC fluorescence, at 10 µM, actives lie on both sides
[9] = inhibitors of larval lipid processing in zebrafish, primary screen, whole organism, PED6 fluorescence, gall bladder and intestine (AID 686;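 active means a full or partial loss of lipid-probe fluorescence in the fish gall bladder, intestine or both, judged by eye; inactive means no fluorescence loss, or compound toxic to the fish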;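 further: larvae 5 to 7 days old with five fish per well; signal comes from phospholipase A2 cleavage of quenched PED6 carried via bile; overnight exposure to compound and PED6 before scoring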); settings: Zebrafish larvae PED6 lipid processing, fluorescence scoring; screened at 20 µM (by protocol)
[10] = loss of swimming-algae plug formation – whole organism, Chlamydomonas reinhardtii, WT vs cilia-less mutant, absorbance, 96-well, primary screen (AID 463189); settings: Chlamydomonas reinhardtii gravitaxis, OD600 absorbance, 2 days; at 10 µM; stronger effect = higher value;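 further: 0% = wild type cc124 cells in DMSO and 100% = ciliumless bld1 mutant cells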
[11] = blockers of RIG-like receptor reporter activation – cell-based, Sendai virus stimulus, luciferase, 10K MLSCN set, TLR/RLR signaling modifier project, primary screen (AID 602276;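 active means inhibition at or above 50% at 10 µM; inactive means inhibition below 50%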;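 further: firefly luciferase from ISG56 promoter only with Renilla not read in this screen; 0% = Sendai virus plus DMSO and 100% = medium plus DMSO without virus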); settings: HEK293 RL24 IRF3 luciferase reporter, at 10 µM, stronger effect = higher value
[12] = TLR3 IRF3 reporter activation blockers – cell-based, poly I:C stimulus, luciferase, 10K MLSCN set, primary screen (AID 602277;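 active means inhibition of the reporter signal at or above 50%; inactive means inhibition below 50%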); settings: HEK293-TLR3 RL24 IRF3 luciferase reporter, at 10 µM, stronger effect = higher value
[13] = measured here: cell density z-score
[14] = measured here: nuclear c-Myc green intensity z-score
[15] = measured here: nuclear pErk red intensity z-score, stronger effect = higher value

Chain of Dual specificity protein phosphatase 6 (Homo sapiens) (Q16828 whole entry, looked up): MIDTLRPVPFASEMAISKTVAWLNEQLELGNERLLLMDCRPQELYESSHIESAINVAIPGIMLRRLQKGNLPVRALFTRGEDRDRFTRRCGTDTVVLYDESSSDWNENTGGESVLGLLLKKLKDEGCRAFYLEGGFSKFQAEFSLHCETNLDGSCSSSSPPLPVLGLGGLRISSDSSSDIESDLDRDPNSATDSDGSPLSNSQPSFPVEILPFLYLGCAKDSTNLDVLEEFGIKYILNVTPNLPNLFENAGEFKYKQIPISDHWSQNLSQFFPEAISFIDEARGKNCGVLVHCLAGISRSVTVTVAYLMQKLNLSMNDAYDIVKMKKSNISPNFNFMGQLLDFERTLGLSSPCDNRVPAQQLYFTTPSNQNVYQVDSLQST
Chain of Voltage-gated potassium channel subunit beta-2 (Rattus norvegicus) (P62483 whole entry, looked up): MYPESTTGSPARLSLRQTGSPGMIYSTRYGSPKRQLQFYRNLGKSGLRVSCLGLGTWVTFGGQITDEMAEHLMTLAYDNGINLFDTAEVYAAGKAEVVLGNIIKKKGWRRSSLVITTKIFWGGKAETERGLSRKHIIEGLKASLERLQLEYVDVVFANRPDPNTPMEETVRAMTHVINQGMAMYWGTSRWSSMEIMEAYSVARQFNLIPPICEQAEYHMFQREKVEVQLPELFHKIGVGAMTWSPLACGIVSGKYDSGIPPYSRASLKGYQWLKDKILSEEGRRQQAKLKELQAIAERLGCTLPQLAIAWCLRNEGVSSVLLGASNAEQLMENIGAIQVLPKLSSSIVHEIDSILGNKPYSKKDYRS
Chain of Alpha-2C adrenergic receptor (Homo sapiens) (P18825 whole entry, looked up): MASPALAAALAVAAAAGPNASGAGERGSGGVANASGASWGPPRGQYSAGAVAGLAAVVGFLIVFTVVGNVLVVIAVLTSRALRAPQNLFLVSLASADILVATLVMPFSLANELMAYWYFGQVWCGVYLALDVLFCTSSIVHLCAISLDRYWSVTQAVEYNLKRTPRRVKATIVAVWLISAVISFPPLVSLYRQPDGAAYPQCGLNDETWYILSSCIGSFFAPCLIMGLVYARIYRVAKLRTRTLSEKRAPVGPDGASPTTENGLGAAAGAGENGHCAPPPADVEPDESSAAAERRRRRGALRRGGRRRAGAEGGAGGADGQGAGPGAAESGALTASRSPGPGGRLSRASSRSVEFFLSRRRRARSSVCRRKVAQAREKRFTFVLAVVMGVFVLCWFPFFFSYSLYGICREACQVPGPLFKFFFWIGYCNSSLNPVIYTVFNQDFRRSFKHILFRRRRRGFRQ

SMILES	cell count [1]	inhibition [1]	inhibition of aggregation [2]	nuclei count [2] [%]	inhibition [3]	nuclei count [3] [%]	z-score [4, 13]	z-score [4, 14]	z-score [4, 15]	inhibition [5]	fluorescence slope [6]	NADPH fluorescence slope [7]	slope [8]	outcome [9]	inhibition [10]	inhibition [11]	inhibition [12]
O=C(NCc1ccco1)c1cnn2c(C(F)(F)F)cc(-c3ccco3)nc12	480	-4.4% (inactive)	-12.5% (inactive)	95.1	-34.8% (inactive)	118	-0.634	0.493	-1.31	11.3% (inactive)	-0.421 (inactive)	-6.2e-05 (inactive)	0.00539 (inactive)	inactive	-15.7% (inactive)	16% (inactive)	24.8% (inactive)
CC(C)C1Cc2c(C#N)c(N)sc(=S)c2CO1 (stereo not given)	487	4.7% (inactive)	2.2% (inactive)	102	-98.3% (inactive)	146	1.33	-0.895	0.775	14% (inactive)	-0.291 (inactive)	1.2e-05 (inactive)	0.0021 (inactive)	inactive	27.2% (inactive)	-3.04% (inactive)	12.1% (inactive)
O=c1oc2cc(O)ccc2c2oc3cc(O)ccc3c12	610	3.6% (inactive)	11.2% (inactive)	78.7	-22% (inactive)	112	0.528	1.66	-1.32	25.7% (inactive)	-0.398 (inactive)	-1e-05 (inactive)	0.00469 (inactive)	inactive	6.48% (inactive)	12.4% (inactive)	41.2% (inactive)
Cn1c(=O)c2c3c(sc2n2c(SCc4ccccc4)nnc12)CCCC3	550	-5.3% (inactive)	1.8% (inactive)	103	-44% (inactive)	99.3	-0.0166	-0.0898	-0.287	4.37% (inactive)	-0.371 (inactive)	-1.7e-05 (inactive)	0.00552 (inactive)	inactive	32.4% (inactive)	-3.8% (inactive)	97.9% (active)
CC(=O)OCC(=O)[C@H]1CC[C@H]2[C@@H]3CC=C4C[C@@H](O)CC[C@]4(C)[C@H]3CC[C@]12C	586	-9.5% (inactive)	16.5% (inactive)	99.7	-22.1% (inactive)	128	0.459	0.562	-0.353	17.3% (inactive)	-0.45 (inactive)	-6.8e-05 (inactive)	0.00533 (inactive)	inactive	35% (inactive)	9.44% (inactive)	25.1% (inactive)
Cn1c(-n2c(-c3ccco3)nc3ccccc3c2=O)nc2ccccc21	589	-10.5% (inactive)	32% (inactive)	109	-8.3% (inactive)	126	0.944	0.431	-0.392	8.31% (inactive)	-0.351 (inactive)	-6.3e-06 (inactive)	0.00557 (inactive)	inactive	9.97% (inactive)	20.8% (inactive)	6.14% (inactive)
CC(C)Sc1nc(N2CCCC2)c2c(c1C#N)CC(C)(C)OC2	547	-6.2% (inactive)	15.4% (inactive)	73.8	-59.4% (inactive)	126	1.33	-1.33	-0.539	24.4% (inactive)	-0.386 (inactive)	4.7e-06 (inactive)	0.00612 (inactive)	inactive	48.4% (inactive)	14% (inactive)	18.1% (inactive)
CCN(CC)CCN1C(=O)C(=O)/C(=C(/O)c2ccc(OC(C)C)cc2)C1c1ccncc1 (stereo not given)	529	-5.6% (inactive)	3% (inactive)	116	-8.2% (inactive)	104	-0.653	-0.46	-0.356	-6.48% (inactive)	-0.356 (inactive)	4.4e-05 (inactive)	0.00527 (inactive)	inactive	-14% (inactive)	8.32% (inactive)	8.84% (inactive)
CC(C)(C)NCC(O)c1cc(O)cc(O)c1 (stereo not given)	472	-2.4% (inactive)	21.1% (inactive)	89.3	-7% (inactive)	88.9	0.22	-3	-0.525	1.38% (inactive)	-0.472 (inactive)	-6.7e-05 (inactive)	0.00544 (inactive)	inactive	6.82% (inactive) and -7.52% (inactive)	7.09% (inactive)	35.9% (inactive)
C[C@]12CC[C@@H]3c4ccc(O)cc4C(=O)C[C@H]3[C@@H]1CC[C@@H]2O	575	-1.5% (inactive)	12.4% (inactive)	79.9	-48.8% (inactive)	123	0.0524	0.457	1.93	10.2% (inactive)	-0.47 (inactive)	-7.3e-05 (inactive)	0.00515 (inactive)	inactive	-6.24% (inactive)	-0.554% (inactive)	18.4% (inactive)
COc1ccccc1-n1c(=O)c2c3c(sc2n2c(SC(C)C)nnc12)CCC3	643	-11.3% (inactive)	31.3% (active)	93.7	-68% (inactive)	145	1.45	-1.07	1.13	-11% (inactive)	-0.248 (inactive)	1.3e-05 (inactive)	0.005 (inactive)	inactive	34.4% (inactive)	0.779% (inactive)	20.4% (inactive)
OC[C@H]1O[C@@H](n2cnc3c(NC4CCCC4)ncnc32)[C@H](O)[C@@H]1O	528	-13.1% (inactive)	-15.5% (inactive)	110	-19.6% (inactive)	126	1.27	-0.327	-0.893	11.3% (inactive)	-0.459 (inactive)	2.3e-05 (inactive)	0.00611 (inactive)	inactive	30.3% (inactive)	-1.14% (inactive)	12.9% (inactive)
CCCCOc1ccc(C(=O)Nn2cnnc2)cc1	491	-0.8% (inactive)	14.2% (inactive)	96.9	-83.6% (inactive)	100	-0.477	-1.53	-0.77	-8.27% (inactive)	-0.32 (inactive)	-2.1e-05 (inactive)	0.00306 (inactive)	inactive	0.154% (inactive)	9.75% (inactive)	15.4% (inactive)
CCCN(CCC)S(=O)(=O)c1ccc(C(=O)O)cc1	623	-9.8% (inactive)	6.1% (inactive)	108	-101% (inactive)	118	0.315	0.261	0.309	-2.46% (inactive)	-0.448 (inactive)	3.2e-06 (inactive)	0.00488 (inactive)	inactive	-3.99% (inactive)	0.7% (inactive)	13.7% (inactive)
C=CCn1cnc2c(c1=O)c1nc3ccccc3nc1n2-c1ccc(C)cc1	548	-5.7% (inactive)	-8.4% (inactive)	100	-70.3% (inactive)	132	-0.575	-1.45	1.52	-2.07% (inactive)	-0.354 (inactive)	-6.7e-05 (inactive)	0.00438 (inactive)	inactive	15.4% (inactive)	15.3% (inactive)	10% (inactive)
Cc1ccc(/C(O)=C2/C(=O)C(=O)N(Cc3ccco3)C2c2cccs2)cc1 (stereo not given)	592	-1.5% (inactive)	-9.7% (inactive)	111	-40.6% (inactive)	136	-0.164	0.546	1.58	-18.6% (inactive)	-0.497 (inactive)	-6.4e-05 (inactive)	0.00587 (inactive)	inactive	-4.07% (inactive)	-8% (inactive)	3.2% (inactive)
O=C(Nc1ccc2c(c1)OCO2)c1cncc(Br)c1	613	-11% (inactive)	-11.9% (inactive)	87.1	-29.9% (inactive)	149	1.08	-0.36	-1.03	19.1% (inactive)	-0.419 (inactive)	-3.7e-05 (inactive)	0.00513 (inactive)	inactive	-3.07% (inactive)	-15.3% (inactive)	-51.1% (inactive)
NC(=O)OCC(COC(N)=O)c1ccccc1	615	-7.6% (inactive)	-2.4% (inactive)	114	-22.5% (inactive)	108	1.02	-0.593	-0.701	3.45% (inactive)	-0.44 (inactive)	-3.1e-05 (inactive)	0.00508 (inactive)	inactive	-4.89% (inactive) and -8.93% (inactive)	17.5% (inactive)	34.3% (inactive)
Cc1nc2c(c(=O)n1CC1CCCO1)c1nc3ccccc3nc1n2CC(C)C (stereo not given)	460	-4.3% (inactive)	12.6% (inactive)	107	-42.3% (inactive)	96.8	1.43	1.1	-2.3	9.42% (inactive)	-0.449 (inactive)	-6.4e-05 (inactive)	0.00602 (inactive)	inactive	0.529% (inactive)	20.9% (inactive)	22.8% (inactive)
CC[N+](C)(CC)CCOC(=O)C(O)(c1ccccc1)C1CCCCC1 (stereo not given)	475	-3.8% (inactive)	7.2% (inactive)	95.4	-15.1% (inactive)	111	-1.3	-0.403	0.0665	-4.44% (inactive)	-0.515 (inactive)	-2.6e-05 (inactive)	0.00498 (inactive)	inactive	-14% (inactive)	2.1% (inactive)	24.6% (inactive)

Reference: PubChem BioAssay
